In PubChem BioAssay:
The source made the active and inactive calls. Unless noted, no rule for the calls is given here.

Experiments:
[1] = tested on: Wnt5a (protein binding on small-molecule microarray); experiment: Wnt5a binders on small-molecule microarray, primary screen, biophysical, 635/667 nm fluorescence (AID 1142); settings: 635 nm fluorescence, higher = more signal;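 also: fluorescence read at 667 nm with signal to noise per printed feature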
[2] = cell viability in Huh7 cells, primary screen, cytotoxicity control for HCV replication inhibitor project, CellTiter-Glo luminescence, basal, 48 h (AID 1143); settings: Huh7 HCV replicon, higher = more signal, called active from +8 up or from −8 down;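 also: Huh7 hepatoma cells carrying a hepatitis C replication reporter with no stimulus; test concentration not given here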
[3] = P. aeruginosa biofilm formation inhibitors, primary screen, PAO1 strain, BacTiter-Glo luminescence, LB-PBS (AID 1144); settings: 12 h, higher = more signal
[4] = CREB reporter modulators without forskolin, primary screen, cell-based, PC12, CRE-LacZ reporter, unstimulated (AID 1145); settings: no forskolin, luminescence, 4.5 h, higher = more signal, called active from +8 up or from −8 down
[5] = CREB reporter modulators under forskolin, primary screen, cell-based, PC12, CRE-LacZ reporter, forskolin-stimulated (AID 1146); settings: luminescence, 4.5 h, higher = more signal, called active from +8 up or from −8 down;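 also: PC12 cells with 6xCRE LacZ reporter stimulated by forskolin 10 µM; beta-galactosidase reporter signal reflecting CREB driven transcription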
[6] = molecular target: Streptavidin (Streptomyces avidinii) (UniProt P22629); experiment: streptavidin binders on small-molecule microarray, primary screen, artefact control for SMM compound annotation, biophysical, 635/667 nm fluorescence (AID 1147); settings: streptavidin binding, higher = more signal;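 also: signal reflects streptavidin binding to arrayed compounds as a control protein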
Sequence of Streptavidin (Streptomyces avidinii) (P22629 whole entry, looked up): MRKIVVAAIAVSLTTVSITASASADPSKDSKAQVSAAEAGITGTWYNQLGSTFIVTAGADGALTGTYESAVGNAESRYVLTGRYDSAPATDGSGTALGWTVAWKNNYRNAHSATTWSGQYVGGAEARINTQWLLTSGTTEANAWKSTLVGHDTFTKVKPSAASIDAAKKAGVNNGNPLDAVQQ

[7] = small-molecule binders of probe aInhba, primary screen, biochemical, small-molecule microarray, 635/667 nm fluorescence (AID 1148); settings: higher = more signal;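 also: score merges 667nm spot fluorescence with signal-to-noise for antibody binding to printed compounds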
Torsin-1A (Homo sapiens) [8] = molecular target: Torsin-1A (Homo sapiens) (UniProt O14656); experiment: torsin A binders from cell lysate, primary screen, small-molecule microarray, wild-type, 635/667 nm (AID 1149); settings: COS7 hTOR1A-WT lysate, 635 nm fluorescence, higher = more signal
Sequence of Torsin-1A (Homo sapiens) (O14656 whole entry, looked up): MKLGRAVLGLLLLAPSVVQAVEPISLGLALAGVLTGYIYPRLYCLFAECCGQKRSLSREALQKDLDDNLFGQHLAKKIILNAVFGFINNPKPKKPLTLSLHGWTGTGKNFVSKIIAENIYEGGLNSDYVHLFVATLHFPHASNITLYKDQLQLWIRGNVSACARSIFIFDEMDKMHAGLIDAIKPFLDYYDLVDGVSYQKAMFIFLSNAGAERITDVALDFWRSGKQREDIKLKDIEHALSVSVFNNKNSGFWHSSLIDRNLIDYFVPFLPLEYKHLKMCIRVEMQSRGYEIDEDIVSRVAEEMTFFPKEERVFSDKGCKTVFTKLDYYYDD

Torsin-1A (Homo sapiens) [9] = molecular target: Torsin-1A (Homo sapiens) (UniProt O14656); experiment: small-molecule binders of mutant TOR1A in lysate, primary screen, cell lysate, small-molecule microarray, COS7 lysate, 635/667 nm fluorescence (AID 1150); settings: COS7 hTOR1A mutant lysate, 635 nm fluorescence, higher = more signal;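 also: score pools 667 nm emission and signal to noise measuring lysate protein binding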
[10] = tested on: Sonic hedgehog protein (Shh); experiment: small-molecule binders of Shh protein, primary screen, biochemical, small-molecule microarray, 635/667 nm fluorescence (AID 1151); settings: small-molecule microarray binding, 635 nm fluorescence; higher = more signal;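 also: Shh protein binding to compounds spotted on small-molecule microarray slides; score combines spot fluorescence intensity with signal-to-noise across triplicate slides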

SMILES	composite z-score [1]	z-score [2]	z-score [3]	z-score [4]	z-score [5]	composite z-score [6]	composite z-score [7]	composite z-score (Torsin-1A (Homo sapiens) [8])	composite z-score (Torsin-1A (Homo sapiens) [9])	composite z-score [10]
COCCOC(=O)N1C(=O)[C@@]2(c3ccccc31)[C@H](C(=O)N1CCCCCCC1)[C@H]1C(=O)O[C@H](c3ccccc3)[C@H](c3ccccc3)N1[C@@H]2c1ccc(OCCO)cc1	2.59	-2.7 (inactive)	-0.276 (inactive)	-1.29 (inactive)	-0.791 (inactive)	4.29	2.4	3.22	3.39	2.31
CCN(CC)c1ccc(N2CC=CC34O[C@@H]5C=CCOC(=O)[C@@H]5[C@H]3C(=O)N(CCCCCCO)[C@@H]4C2=O)cc1 (stereo not given in full)	-0.452	-0.289 (inactive)	-0.593 (inactive)	-0.488 (inactive)	-1.57 (inactive)	-0.881	-0.154	0.914	0.339	-0.326
C=CCC(OC(C)=O)[C@@H]1[C@@H](N(Cc2ccc(-c3ccccc3)cc2)C(=O)Cc2ccc(F)cc2)c2cc(OCCCO)ccc2N1C(=O)c1ccc2ccccc2c1 (stereo not given in full)	-0.121	0.0038 (inactive)	0.197 (inactive)	0.819 (inactive)	0.601 (inactive)	-0.0075	0.0464	-0.287	-0.0056	0.627
C[C@H]1C2[C@H](Cc3ccccc3)NC(=O)[C@]23C(=O)NCC(=O)N2CCC[C@H]2C(=O)NC/C=C/CCC/C=C/C3[C@@H]2O[C@]12C (stereo not given in full)	-0.376	-1.02 (inactive)	0.785 (inactive)	1.32 (inactive)	-1.25 (inactive)	-1.3	-0.179	-0.793	-0.333	0.468
NC(=O)[C@@H]1[C@H]2C(=O)O[C@H](c3ccccc3)[C@H](c3ccccc3)N2[C@H](c2ccc(OCCO)cc2)[C@@]12C(=O)Nc1ccc(C#CC3=CCCCC3)cc12	0.0384	-6.11 (inactive)	-1.74 (inactive)	-1.28 (inactive)	-0.546 (inactive)	0.778	0.0047	0.618	0.817	1.24
O=C1C2C=CC(C(O)c3ccc(-c4ccccc4)s3)N(Nc3ccccc3)C2C(=O)N1c1ccccc1 (stereo not given)	0.155	-0.514 (inactive)	-1.25 (inactive)	0.0569 (inactive)	0.117 (inactive)	0.908	0.0183	-0.499	1.21	0.0134
COC(=O)[C@@]1(Cc2ccc(OC)cc2)[C@H]2c3cc(C(=O)N4CCCC4)n(Cc4nc5ccccc5[nH]4)c3C[C@H]2CN1C(=O)c1ccccc1	0.704	-2 (inactive)	0.848 (inactive)	-0.182 (inactive)	0.147 (inactive)	1.78	0.802	0.0984	1.7	-0.245
